Assay results from PubChem BioAssay AID624202 (National Center for Advancing Translational Sciences (NCATS), 2012).
Hit rate of the full screen: of about 380,000 compounds, about 4,000 (1.1%) were called active. Where a call stands in place of a potency, no number is given. Another 3% or so got no clear call; they are omitted. The call rests on the fitted dose curve; in most records, active means well fitted activation curve with a large enough effect; inconclusive means small, poorly fitted or top-dose-only effect; inactive means no such curve, though single readings can be large or run the other way. For the sample, actives were picked, then their nearest neighbours and some compounds at random.
Potency means the concentration at half of the fitted maximal effect.

Assay: qHTS Assay to Identify Small Molecule Activators of BRCA1 Expression; further: nearly all actives have a fitted effect of over 80% in size
Conditions: MCF7-BRCA1-FFLuc reporter, luminescence, 48 h; series mostly up to 46.1 µM
In short: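 Luminescence from a BRCA1-driven firefly luciferase in MCF7 cells was read after 48 h compound exposure at 37 C. Data normalized against DMSO and a 10microM genistein activation control, then curve-fitted across the titration.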
For `Cc1ccccc1C(=O)Nc1cc(C)c(O)c(-c2nc3ccccc3o2)c1`, the Potency was “inactive”. In the case of `Cc1cccc(NC(=O)Cc2ccc(Br)cc2)n1`, the Potency is reported as 8.91 µM (active). In the case of `NS(=O)(=O)c1ccc(NC(=S)N2CCCC2)cc1`, the Potency is reported as “inactive”. For `Cc1ccc(-c2noc(CSc3nnc(-c4ccc(Cl)cc4)n3C)n2)cc1`, the Potency was “inactive”. For `CC1=Nc2cc(C(=O)N3CCC(C)CC3)ccc2Sc2ccc(Cl)cc21`, the Potency was “inactive”. With `CCCCCC(=O)Nc1ccc(-c2cn3cccnc3n2)cc1` the Potency was “inactive”. In the case of `COc1ccc(NC(=O)CCNS(=O)(=O)c2ccc3c(c2)CCCC(=O)N3)cc1Cl`, the Potency is reported as “inactive”. In the case of `Cc1ccc(OCC(=O)OCc2cc(=O)n3nc(C4CC4)sc3n2)cc1`, the Potency is reported as “inactive”. In the case of `Cc1ccc(-c2nc(-c3ccncc3)no2)c(C)c1`, the Potency is reported as 5.01 µM (active). For `C=C1C=C(C(F)F)n2ncc(C(=O)NCCc3ccccc3OC)c2N1`, the Potency was “inactive”. With `CC(=O)c1ccc(NC(=O)C2CCN(S(=O)(=O)c3c(C)noc3/C=C/c3ccc(C)cc3)CC2)cc1` the Potency was “inactive”. With `CC(=O)c1ccc(NC(=O)COc2ccccc2-c2nc(-c3ccccc3)no2)cc1` the Potency was “inactive”. With `CCCNC(=O)C1CC(=O)N(c2ccc(OCC(=O)Nc3cccc(C)c3C)cc2)C1` (stereo unspecified) the Potency was “inactive”. In the case of `CC(C)(C)c1ccc(C(=O)C[n+]2cccc3cc(Cl)ccc32)cc1`, the Potency is reported as “inactive”. With `CC(C)c1ccc2oc(-c3cc(NC(=O)c4cccs4)ccc3Cl)nc2c1` the Potency was “inactive”. With `Cc1snc(SCc2c(F)cccc2Cl)c1C#N` the Potency was “inactive”. For `Cc1ccc(C(=O)NNC2=Nc3cc([N+](=O)[O-])ccc3OC2)cc1`, the Potency was “inactive”. With `CCN(C(=O)c1sc2cc(OC)ccc2c1Cl)c1ccccc1` the Potency was “inactive”. In the case of `Cc1ccc(-n2c(C)cc(/C=C(\C#N)C(=O)NCC3CCCO3)c2C)cc1` (stereo unspecified), the Potency is reported as 2.51 µM (active). In the case of `Cc1ccc(-c2nnc3ccc(SCC(N)=O)nn23)cc1`, the Potency is reported as “inactive”. In the case of `CN1CCN(/[N+]([O-])=N/Oc2ccc([N+](=O)[O-])cc2[N+](=O)[O-])CC1`, the Potency is reported as “inactive”. In the case of `COc1ccc(C(=O)NCc2nnc(SCC(=O)Nc3cccc(OC)c3)o2)cc1`, the Potency is reported as “inactive”. For `Cc1c(CCO)sc[n+]1CC(=O)c1ccc2ccccc2c1`, the Potency was “inactive”. For `O=C(CN1CCSCC1)N/N=C/c1ccc(F)cc1`, the Potency was “inactive”. In the case of `COc1ccccc1Nc1ncc(C(C)=O)c(C)n1`, the Potency is reported as 10 µM (active). With `CCN(C(=O)Cn1cnc2sc(C)c(S(=O)(=O)N3CCN(c4ncccn4)CC3)c2c1=O)c1ccccc1F` the Potency was “inactive”. For `O=C(NCCCn1ccnc1)c1cc2c(s1)CCCC2`, the Potency was “inactive”. With `CCOC(=O)c1cc(OC(=O)c2ccccc2Cl)n(-c2ccccc2)n1` the Potency was “inactive”. For `CCC(=O)N1CCc2cc(CNC(=O)Nc3ccccc3Cl)ccc21`, the Potency was “inactive”. For `CCc1ccc(CNCc2c(C(=O)O)n(Cc3ccc(F)cc3Cl)c3cc(OC)ccc23)cc1`, the Potency was “inactive”. In the case of `S=C(Nc1ccc(Cl)cc1Cl)N1CCCC1`, the Potency is reported as “inactive”. For `Fc1cccc(Cl)c1COc1ccc(-c2nnco2)cc1`, the Potency was “inactive”. With `c1ccc(-c2ccc(OCCN3CCOCC3)cc2)cc1` the Potency was 11.2 µM (active). For `Cc1cccc(N2CCN(c3ccc(C(=O)O)cc3NC(=O)c3ccccc3F)CC2C)c1` (stereo unspecified), the Potency was “inactive”. For `CCCN1CNC(=S)N(CCc2ccccc2)C1`, the Potency was “inactive”. For `CCC(=O)N1N=C(c2ccc(OC)cc2)CC1c1cn(-c2ccccc2)nc1-c1cccs1` (stereo unspecified), the Potency was “inactive”. With `CCOc1ccc(OCC)c(NC(=O)CN(c2ccc(C)cc2)S(=O)(=O)c2c(C)n[nH]c2C)c1` the Potency was “inactive”. With `CC(=O)N1c2ccc(S(=O)(=O)N3CCCCCC3)cc2CC1C(=O)NCc1ccccc1C` (stereo unspecified) the Potency was “inactive”. In the case of `CCc1ccc(C(=O)CC2(O)C(=O)N(CCc3ccccc3)c3ccc(Br)cc32)cc1` (stereo unspecified), the Potency is reported as “inactive”. With `CC(=O)Nc1cccc(NC(=O)CSc2nccn2Cc2ccc(F)cc2)c1` the Potency was “inactive”. In the case of `O=C1N(Cc2ccccc2)c2ccc(Cl)cc2C1(O)c1c[nH]c2ccccc12` (stereo unspecified), the Potency is reported as “inactive”. In the case of `Cc1ccc(NC(=O)Nc2ccccc2)c(Br)c1`, the Potency is reported as 1.58 µM (active). In the case of `CCc1cccc(NC(=O)CSc2nccn2C)c1`, the Potency is reported as 12.6 µM (active). In the case of `COc1cccc(C(=O)NCC(=O)OCc2cc(=O)n3ccsc3n2)c1`, the Potency is reported as “inactive”. With `Cc1ccc(NC(=O)c2oc3ccccc3c2NC(=O)Cc2cccs2)cc1` the Potency was “inactive”. For `O=C(CSc1nnc(-c2ccncc2)n1-c1ccccc1)Nc1ccc(Cl)c(Cl)c1`, the Potency was “inactive”. With `Cc1cccc(NC(=O)CSc2nnc(CCCCCNC(=O)OC(C)(C)C)o2)c1C` the Potency was “inactive”. For `COc1ccc(-c2nc3ccccc3s2)cc1NC(=O)COc1ccccc1C`, the Potency was “inactive”. With `CCOc1n[nH]c(-c2ccccc2)n1` the Potency was “inactive”. For `CC(C)(C(=O)NO)c1ccccc1`, the Potency was “inactive”. With `CCn1cc(C(=O)N(C)Cc2ccccc2)c(=O)c2cc(S(=O)(=O)N3CCCCCC3)ccc21` the Potency was “inactive”. For `CCCCOC(=O)CSc1ncnc2sc3c(c12)CCC(C)C3` (stereo unspecified), the Potency was “inactive”. In the case of `CCOc1ccc(C(O)Cn2c(=N)n(CCN3CCCCC3)c3ccccc32)cc1` (stereo unspecified), the Potency is reported as “inactive”. For `COC(=O)/C=C/C(=O)NCc1ccco1`, the Potency was “inactive”. For `COc1cncc(-c2cnc3sc(NCCc4ccccn4)nn23)c1`, the Potency was “inactive”. For `O=S(=O)(c1cccc(C(F)(F)F)c1)N1CCN(c2nc(-c3cccs3)nc3ccccc23)CC1`, the Potency was “inactive”. In the case of `CCOc1ccc(N2CC(C(=O)NCc3ccccn3)CC2=O)cc1` (stereo unspecified), the Potency is reported as “inactive”. In the case of `Cc1oc2ncnc(N3CCCCC3)c2c1C(=O)N1CCN(c2cccc(Cl)c2)CC1`, the Potency is reported as “inactive”. For `Brc1ccccc1C1N=C(c2ccccc2)NO1` (stereo unspecified), the Potency was “inactive”. With `COc1cccc(NC(=O)N(Cc2cn(C)c3ccccc23)C2CCCCCC2)c1` the Potency was “inactive”. With `CC(=O)Nc1cccc(-c2cc(NC(C)=O)c3ncc(-c4ccccc4)n3c2)c1` the Potency was “inactive”. In the case of `O=C(Nc1ccc(F)cc1F)c1cnn(-c2ccc(F)cc2)c1-n1cccc1`, the Potency is reported as “inactive”. With `COc1cccc(CNC(=O)c2n[nH]c3ccccc23)c1` the Potency was 11.2 µM (active). With `Cc1cc(NC(=O)c2ccc(-c3ccc(Cl)cc3)o2)cc(-c2nc3ncccc3o2)c1O` the Potency was “inactive”. With `COc1ccc(Cn2c(=O)[nH]c3cc(C(=O)N4CCN(C(=O)c5ccco5)CC4)ccc3c2=O)cc1` the Potency was “inactive”. In the case of `COc1ccc(NC(=O)CSc2ccc(-c3ccco3)nn2)c(OC)c1`, the Potency is reported as “inactive”. With `N#CNC1=NCN(CCc2ccccc2)CN1` the Potency was “inactive”. For `CCOc1ccccc1NC(=O)C1=C(C)Nc2ncnn2C1c1ccc(NC(C)=O)cc1` (stereo unspecified), the Potency was “inactive”. For `Cc1ccc(C)c(N2CCN(C(=O)CCc3nc(-c4cccc(C(F)(F)F)c4)no3)CC2)c1`, the Potency was “inactive”. With `O=C(Nc1ccc(F)cc1F)c1ccc2c(=O)n3c(nc2c1)CCCCC3` the Potency was “inactive”. With `CN(N=O)c1ccc(C=C2c3ccccc3-c3ccccc32)cc1` the Potency was “inactive”. With `CCCCn1c(CNC(=O)C23CC4CC(CC(C4)C2)C3)nnc1SCC(=O)Nc1ccc(C)cc1` the Potency was “inactive”. For `COc1ccc2c(Cl)c(C(=O)NCc3ccco3)sc2c1`, the Potency was 11.2 µM (active). In the case of `CC(C)CNC(=S)NC(=O)c1ccc(Cl)cc1`, the Potency is reported as 10 µM (active). For `COc1c(Cl)cc(Cl)cc1C(=O)Nc1cccc2cccnc12`, the Potency was “inactive”. With `CCCCNC(=O)CSc1nccn1Cc1ccccc1` the Potency was “inactive”. In the case of `CC(=O)c1cc2c(cc1N)OCO2`, the Potency is reported as “inactive”. With `Cc1cccc2nc(CNc3ccc(F)cc3)cn12` the Potency was 12.6 µM (active). With `COc1ccc2nc(N3CCN(C(=O)c4ccc([N+](=O)[O-])o4)CC3)sc2c1` the Potency was “inactive”. With `CSc1ccc(/C=C/C(=O)NC23CC4CC(CC(C4)C2)C3)cc1` the Potency was 11.2 µM (active). In the case of `CC(C)(C)C1CCC(C(=O)NCC(c2cccs2)N2CCOCC2)CC1` (stereo unspecified), the Potency is reported as “inactive”. With `Cc1ccc(S(=O)(=O)NCC(=O)Nc2ccc3c(c2)OCCO3)cc1` the Potency was “inactive”. In the case of `COc1ccc(COC(=O)c2n[nH]c3ccccc23)cc1F`, the Potency is reported as 14.1 µM (active). With `COc1ccc(S(=O)(=O)Nc2cccc3cccnc23)c(N)c1` the Potency was “inactive”. For `N#CC(=C1SC=CS1)c1nc(-c2ccccc2)cs1`, the Potency was “inactive”. With `CCn1cc(C(=O)NCCc2ccccc2)c(=O)c2cc(S(=O)(=O)N3CCCCCC3)ccc21` the Potency was “inactive”. In the case of `COc1ccc(CNc2nc(-c3ccccc3)nn2C(=O)c2ccccc2OC)cc1`, the Potency is reported as “inactive”. In the case of `CCC(=O)c1c[nH]c(C(=O)NCC2CCCO2)c1` (stereo unspecified), the Potency is reported as “inactive”. In the case of `Cc1cccc(NC(=O)COC(=O)c2ccccc2OCc2cccc(Br)c2)c1`, the Potency is reported as “inactive”. In the case of `OC(COc1ccc2ccccc2c1)CN1CCOCC1` (stereo unspecified), the Potency is reported as 11.2 µM (active). With `CCC(C)c1ccc(NC(=O)COC(=O)C2CCCC2)cc1` (stereo unspecified) the Potency was “inactive”. In the case of `CCCN(CCC)S(=O)(=O)c1ccc(C(=O)Nc2sc3c(c2C(=O)OC)CCN(CC)C3)cc1`, the Potency is reported as “inactive”. In the case of `O=C(NCc1ccc(Cl)cc1)C1CCN(S(=O)(=O)c2cccs2)CC1`, the Potency is reported as “inactive”. With `COc1ccc(C)cc1NC(=O)CCc1c(C)nn(-c2ccc(N3CCOCC3)nn2)c1C` the Potency was “inactive”. With `COc1ccc(CCNc2ncnc3onc(-c4ccc(Cl)cc4)c23)c(OC)c1` the Potency was “inactive”. For `N#Cc1nc(/C=C/c2ccc(F)cc2)oc1NCc1ccc(F)cc1`, the Potency was “inactive”. For `CCC(=O)Nc1ccc(C(=O)Nc2cccc(OC)c2)cc1`, the Potency was 12.6 µM (active). With `CCN(CC)C(=O)CSc1nnc(-c2cccc(OC)c2)o1` the Potency was 11.2 µM (active). With `Brc1cccc[n+]1Cc1cccc(C[n+]2ccccc2Br)c1` the Potency was “inactive”. With `O=C(CSc1nnc(-c2c[nH]c3ccccc23)o1)c1ccccc1` the Potency was 12.6 µM (active). In the case of `CC(=O)Nc1ccc(NC(=O)CN2CCCC(C)C2)c(Cl)c1` (stereo unspecified), the Potency is reported as 11.2 µM (active). In the case of `Cc1c(C)c(C)c(S(=O)(=O)NCCc2ccccn2)c(C)c1C`, the Potency is reported as “inactive”. For `CC(C)CNC(=O)C(=O)Nc1ccc(N(C)C)cc1`, the Potency was 2.24 µM (active). With `Cn1ccc(NC(=O)Nc2ccc(Cl)cc2)n1` the Potency was 7.08 µM (active). For `Cc1ccc(C(=O)NNC(=O)c2ccc3c(c2)OCCO3)cc1`, the Potency was 6.31 µM (active). For `O=C(Cn1c(=O)n(Cc2cccs2)c(=O)c2cccnc21)Nc1ccc(F)cc1`, the Potency was “inactive”.
